Among the data in ChEMBL document CHEMBL4513216, “Probing the Open Global Health Chemical Diversity Library for Multistage-Active Starting Points for Next-Generation Antimalarials” (ACS Infect Dis, 2020) are INHIBITION values, retold here.

Among all 69,000 compounds or so, about 8,600 (12%) showed an effect of 50% or more. The list comes from a sample in which strong results are over-represented; it also holds similar structures and randomly drawn compounds.

The test system of this assay is Plasmodium berghei. Description: Screen against P. berghei liver stage (PbLuc), transformed with Luciferase, at 10uM. It is filed as functional, HepG2. To be noted: tested at 10 uM.
In the case of `Nc1cc(-c2cncnc2C2CCN(C(=O)c3ccccc3)C2)ccn1` (stereo unspecified), the INHIBITION came out at 3.48%. With `Cc1cccc(NC(=O)Cn2ncc(SCC(N)=O)c(Cl)c2=O)c1C`, the INHIBITION is recorded as 50.5%.

Consider `CC(=O)N1CCC2(CC1)CCN(C(=O)c1cccc(C(F)(F)F)c1)C2`, for which the INHIBITION turned out to be 55.5%. As to `c1cnn(CC2CCCCN2c2ncnc3ccsc23)c1` (stereo unspecified), the INHIBITION is reported as 14.75%. In the case of `CC(=O)N1CCCC(Cc2cncc(Br)c2)C1` (stereo unspecified) it was 44.1%; in that of `O=C(c1ccccn1)C1CCCN(c2nccc(CCC(F)(F)F)n2)C1` (stereo unspecified), 35.1%; in that of `CC(CN1CCOCC1)NC(=O)c1cc(Cl)c2c(c1)OCCO2` (stereo unspecified), -23.7%. In the case of `CSCc1cc(F)ccc1CNCc1ccncc1` it was 24.2%. Turning to `CN(CCCc1cc(-c2ccc(F)cc2)n(C)n1)CC(N)=O`, the INHIBITION was -65.6%.

For the compound `COc1ccc(C(=O)N(c2ccc(OC)c(F)c2)C(C)C)cn1`, the INHIBITION came to 75.2%. In the case of `Cc1cccc(N2CCN(C(=O)CNCCn3cccn3)CC2)c1` it was -76.5%; in that of `COc1ccc(CN2CCN(C(C)=O)CC2)cc1SC(F)(F)F`, 21.9%; in that of `CC(C)CCn1c(=O)[nH]c2cn(-c3ccc(F)cc3)c(=O)n21`, -15%. In the case of `CCSc1ncc(CN2CCN(c3nc(C)cnc3C)CC2)cn1` it was -50.8%.

Turning to `CC(C)C(CNC(=O)Nc1cn[nH]c1)N1CCOCC1` (stereo unspecified), the INHIBITION stood at 7.67%. In the case of `CCOc1cccc(C(=O)N2CCCn3nc(CCC(=O)O)cc3C2)c1` it was -19%; in that of `O=C(Nc1ccc2c(c1)OCO2)N1CCN(CCc2ccccc2)CC1`, 60.9%; in that of `Cc1nccn1-c1ccc(NS(=O)(=O)c2cccnc2)cn1`, 6.94%. As for `Cc1nc2sccn2c1CNC1(c2ccccc2F)CCCC1`, the INHIBITION came out at 52.4%.

`CNC(=O)[C@@H]1C[C@@H](NC(=O)c2cn(C)nc2C)CN1Cc1sccc1C`: the INHIBITION is 25.8%. On to `O=C(NCc1cc[nH]n1)N1CCC(Oc2ccccc2Cl)CC1`, for which the INHIBITION was determined as 50.2%. In the case of `CC(C)(C)CC(=O)N1CCC(c2nn(CCN)c3nccnc23)C1` (stereo unspecified) it was -3.31%; in that of `Cc1ccc(N2CCC3(CC2)CC(OCC(C)C)C3)nn1`, 31.2%; in that of `CCN(Cc1ccc2c(c1)OCO2)C(=O)Cn1cccnc1=O`, 37.9%. In the case of `Cc1nc(CC(=O)N2CCCC2Cn2cccn2)cs1` (stereo unspecified) it was 19.4%. To `NC(=O)c1cc(-c2cccc(C(=O)O)c2)cs1` belongs 29.8%. `CCOc1ccc(C(=O)Nc2c(C)nc3cccc(C)n3c2=O)cc1`: the INHIBITION is recorded as -14.7%. In the case of `Cc1nn(C)c2cnn(CC(=O)NCc3cccs3)c12` it was 8.49%. As to `COc1ccc(CCCN(C)C(=O)c2cc(C(C)=O)c[nH]2)cc1OC`, the INHIBITION turned out to be -46.6%. As for `CCN1CCc2cc(C(=O)N(C)C)c(NCC3CC3)nc2CC1`, the INHIBITION is 37.2%. For `CN1CCCC(CCC(=O)N2CCc3[nH]c(-c4ccccc4)nc3C2)C1` (stereo unspecified), the INHIBITION is listed as 23%. To `c1ccc2cc(OCCCN3CCn4c(nnc4C4CC4)C3)ccc2c1` belongs 35.9%; to `CS(=O)(=O)CCSc1cccc(C#N)c1`, 7.84%. In the case of `O=C(c1ccc[nH]1)N1CCC2(CC1)CC(Oc1cccnc1)CO2` (stereo unspecified), the INHIBITION is recorded as 22.5%. In the case of `CCc1cnc(N2CCc3ncnc(N4CCN(C)CC4)c3CC2)nc1` it was 36.2%; in that of `CNc1cc(N2CCCC2CNCc2cccnc2)ncn1` (stereo unspecified), -3.19%. In the case of `Cc1noc(-c2ccc(N(C)Cc3nccs3)nc2)n1` it was 1.79%. Consider `CN(C)CC1CN(Cc2coc(-c3ccc(Cl)cc3)n2)CCO1` (stereo unspecified), for which the INHIBITION came out at 72.9%.

Regarding `Cc1ccc(CN2CCOCC3(C2)CN(c2ccc(C)s2)C(=O)CO3)o1` (stereo unspecified), the INHIBITION was 64.2%. In the case of `Cc1ccc2nc(C(=O)N3CCC(CCn4cccn4)CC3)cn2c1` it was -14.1%; in that of `O=C(c1ccncc1)N1CCC2(CC1)CCN(C(=O)c1cccnc1)C2`, 53.9%.

As to `Fc1ccccc1CN1CCC[C@H](Cn2nnc(-c3cccs3)n2)C1`, the INHIBITION worked out at 21.6%. To `Cc1ccc(CN2CC[C@H]3C(=O)N(Cc4cccnc4)CCO[C@H]3C2)o1` belongs 33.4%; to `CCC(NC(=O)C1CCN(S(C)(=O)=O)CC1)c1ccc(OC)c(OC)c1` (stereo unspecified), -6.53%; to `Cc1ccsc1CNC1CCCc2c1cnn2C` (stereo unspecified), -2.19%. As to `c1sc(C2CCCCC2)nc1CN1CCn2c(nnc2C2CC2)C1`, the INHIBITION is given as 38.8%. In the case of `CC(C)C(=O)N1CCC2(CCN2CC2CC2)C1` (stereo unspecified) it was 8.85%; in that of `O=C(c1ccc(-n2cccn2)nc1)N1CCC(c2ccc(O)cc2)CC1`, 50.1%.

`CC(C)CCn1[nH]c(CNc2ccccc2)nc1=O`: the INHIBITION was -7.9%. To `CCCc1cnc(C)nc1N1CCC(F)(F)CC1` belongs -40.6%; to `O=C(N1CCCC1)N1CC[C@H]2[C@H]1CCN2c1ncccn1`, 19.8%. To `Cc1nn(C)c(C)c1-c1nccnc1CC1CCNCC1` belongs -17.9%; to `CN(Cc1nnc(C2CC2)n1C)C1CCN(Cc2ccccc2F)C1` (stereo unspecified), -3.19%. For `COc1ccc(CNC(C)c2ccc(Cl)cc2)c(OC)c1OC` (stereo unspecified), the INHIBITION came to 56%. Turning to `Cc1ccc2c(c1)C(NC1CC1)CC21CCNCC1` (stereo unspecified), the INHIBITION is 42.1%. `Cc1cc(NS(=O)(=O)c2ccccc2F)ccc1-n1cccc1C(=O)O`: the INHIBITION is on record as -19.7%.

In the case of `CC(NC(=O)CN(C)S(C)(=O)=O)c1nnc2n1CCCCC2` (stereo unspecified), the INHIBITION is given as 38.6%.

Regarding `CNC(=O)Nc1cc(-c2ccccc2C)nn1CCO`, the INHIBITION is listed as -60%. To `COc1c(C)cnc(CN2CCOC(Cn3nc(C)cc3C)C2)c1C` (stereo unspecified) belongs -21.7%; to `Cc1nccc(C(=O)NC(COCC(C)C)c2ccco2)n1` (stereo unspecified), -19.4%. As to `O=C1COC2(CCN(Cc3ccoc3)CC2)CN1c1ccccc1`, the INHIBITION is -23.4%.

`CC(C)CN(C)S(=O)(=O)c1ccc(Cl)cc1C#N`: the INHIBITION was found to be -10.4%. With `CCN1CCNC(=O)C12CCN(C(=O)Cc1ccsc1)CC2`, the INHIBITION is reported as -23.1%. In the case of `COc1ccc(-c2cc(N)on2)cc1`, the INHIBITION is recorded as -3.34%. As for `CCNc1cc2c(nn1)CCN(C(=O)CCc1c(C)noc1Cl)C2`, the INHIBITION is reported as 0.411%.

Take `COc1ccc2c(ccn2CC(=O)NC[C@@H]2CCCN3CCCC[C@H]23)c1`: the INHIBITION is listed as 54.8%.
